# Giardia FBPA inh: inhibitors of Giardia lamblia fructose-1,6-bisphosphate aldolase; A8B2U2; purified Giardia FBPA; Potency, µM (highest dose often 59.6 µM), for the others: at the highest dose activity, negative = inhibition, hits mostly inhibitors; hit rate 0.71% among 290,000; also: nearly all actives have a fitted effect of over 55% in size
# Target sequence (A8B2U2 whole entry, looked up): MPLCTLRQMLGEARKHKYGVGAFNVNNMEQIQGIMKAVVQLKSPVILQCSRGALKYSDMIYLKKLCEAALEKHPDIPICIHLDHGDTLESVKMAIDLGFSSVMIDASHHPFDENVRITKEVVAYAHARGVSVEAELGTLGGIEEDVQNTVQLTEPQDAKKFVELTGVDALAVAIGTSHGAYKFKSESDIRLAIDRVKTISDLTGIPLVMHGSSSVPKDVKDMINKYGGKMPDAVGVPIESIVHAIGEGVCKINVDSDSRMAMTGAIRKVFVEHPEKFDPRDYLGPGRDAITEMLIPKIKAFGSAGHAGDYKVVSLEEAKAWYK
#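 Giardia FBPA (40 nM reagent) was preincubated 10 min at RT with compound (up to 57.5 uM final), then substrate plus GAPDH/TPI/NAD/arsenate coupling system with diaphorase/resazurin was added; resorufin fluorescence (525/598 nm) was read after 20 min.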
# AmpC no deterg: blocks E. coli AmpC beta-lactamase in detergent-free assay; AID 485341; P00811; hit rate 0.52% among 330,000; AmpC nitrocefin hydrolysis, absorbance 480 nm, 0.0001% Triton; Potency, µM (series often up to 57.1 µM), for inactives: at the highest dose activity change, negative = inhibition, actives largely listed as inhibitors;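 also: plate controls were no compound for no effect and no enzyme for full effect; nearly all actives have a fitted effect of over 20% in size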
# Target sequence (P00811 whole entry, looked up): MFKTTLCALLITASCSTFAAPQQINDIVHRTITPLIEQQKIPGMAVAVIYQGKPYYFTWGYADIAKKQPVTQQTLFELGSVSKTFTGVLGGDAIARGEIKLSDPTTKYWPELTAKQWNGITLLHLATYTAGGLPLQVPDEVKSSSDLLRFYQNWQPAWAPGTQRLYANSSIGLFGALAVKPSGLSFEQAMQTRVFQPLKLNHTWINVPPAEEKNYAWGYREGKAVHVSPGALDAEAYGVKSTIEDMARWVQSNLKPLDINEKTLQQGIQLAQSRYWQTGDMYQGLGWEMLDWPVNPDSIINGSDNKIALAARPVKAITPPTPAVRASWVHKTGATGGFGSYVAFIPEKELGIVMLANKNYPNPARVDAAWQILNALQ
#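 20 mM phosphate pH 7.0 + 0.01% (detergent screen) or 0.0001% Triton X-100; 5.3 nM AmpC reagent; cpd preinc 15 min RT; nitrocefin (800 uM stock) to start; A480 q20 s × 4 min; Activity was normalised to no-enzyme and no-compound control wells.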
# AmpC detergent: AmpC beta-lactamase inhibition with detergent present. P00811. AmpC hydrolysis of nitrocefin, absorbance 480 nm, 0.01% Triton. Potency, µM (highest dose often 114 µM), for the others: at the top dose activity change, negative = inhibition, most hits filed as inhibitors. hit rate 0.041% among 370,000;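 also: 0% = no-compound wells and -100% = no-enzyme wells; nearly all actives have a fitted effect of over 25% in size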
#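 20 mM phosphate pH 7.0 + 0.01% (detergent screen) or 0.0001% Triton X-100; 5.3 nM AmpC reagent; cpd preinc 15 min RT; nitrocefin (800 uM stock) to start; A480 q20 s × 4 min; Activity was normalised to no-enzyme and no-compound control wells.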
# AMA1 RON2 block: AMA1-RON2 (P. falciparum) interaction inhibition. Potency, µM (series often up to 58.2 µM), for inactives: at the highest dose activity change, negative = inhibition, usual class: inhibitors. hit rate 0.2% among 360,000. AlphaScreen AMA1-biotinylated RON2 peptide binding;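 also: 0% = vehicle wells and -100% = peptide control; nearly all actives have a fitted effect of over 45% in size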
#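 AMA1 (3D7) with his tag at 25 nM final met compounds first, then biotinylated RON2 peptide at 25 nM; detection used donor plus acceptor beads, 10 µg/mL apiece, read by AlphaScreen after 30 min at room temperature.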
# Numbers without * were called inactive; ? = inconclusive; · = no result shown; [ ] = remark or other dose. An excerpt weighted towards active compounds, which were near 1.1% of everything screened. Calls follow the shape of the dose curve; as a rule, active = well fitted curve in the direction sought with a large enough effect; inconclusive = small, poorly fitted or top-dose-only effect, or another doubt; inactive = no such curve, though single readings can be large; an effect the other way counts as inactive or inconclusive. Unless noted, % is scaled to controls: 0 for no effect and ±100 for the full control effect; potency is read from the fitted curve at half-maximal effect.
SMILES,Giardia FBPA inh,AmpC no deterg,AmpC detergent,AMA1 RON2 block
Cc1ccc(C)c(NC(=S)NCc2ccc3[nH]c4c(c3c2)CCCC4)c1,1%,35µM*,-5%,28%
CCCc1cc(CN2CCOCC2)c(O)c(CN2CCOCC2)c1O,·,·,·,-1%
OCCC1CN(Cc2c(O)ccc3ccccc23)CCN1CCc1ccccc1 (centres undefined),20µM*,75%,9%,-21%
CCC1=NN2C(=N)/C(=C\c3cccn3-c3ccc(C)c(C)c3)C(=O)N=C2S1,12%,-51%,?,-12%
CC(C)c1nnc(NC(=O)CCC(=O)N2CCC(Cc3ccccc3)CC2)s1,·,110%,-12%,-3%
CCC(C)NC(=O)C(Cc1ccccc1)n1cccc1 (centres undefined),5%,0.5µM*,?,-12%
CC(C)C(=O)Nc1ccccc1N1CCN(S(C)(=O)=O)CC1,2%,0.28µM*,1%,?
COc1cc(C2Nc3cccc4cccc(c34)N2)ccc1OC(C)=O,?,-22%,-11%,11%
CCN(CC)CCCN(Cc1cc2cc3c(cc2[nH]c1=O)OCO3)C(=O)Nc1ccccc1OC,0%,0.4µM*,-1%,-10%
CCC1(C)CC(C#N)(C#N)C(=O)NC1=O (centres undefined),·,·,·,2%
O=c1cc(-c2ccccc2O)oc2c(O)c(O)ccc12,6.3µM*,·,·,·
O=C(/C=C/c1ccccc1)c1ccc(NC2=NCCCS2)cc1,5%,28µM*,?,-7%
COCCNC(=O)C1(C)CCCN(Cc2ccc(OC)cc2)C1 (centres undefined),·,·,·,-1%
COc1cc(OC)c2cc(C(=O)N/N=C/c3cccc(OC)c3O)[nH]c2c1,11%,0.4µM*,-5%,99%
CC1CCCN(c2ccc(C(=O)NCC3CCCO3)cn2)C1 (centres undefined),-3%,0.2µM*,-2%,-1%
CCOC(=O)COc1ccc2c(C#N)c3ccccn3c2c1,5.6µM*,-5%,-5%,67%
CNc1cccc2c1C(=O)c1ccccc1C2=O,-28%,-23%,-9%,4µM*
CCOc1ccc2cc(S(=O)(=O)N3CCOCC3)ccc2c1,2%,0.4µM*,-2%,-5%
CCCCS(=O)(=O)c1sc2nc3c(cc2c1N)CCCC3,-5%,-24%,?,6µM*
Cc1ccc(N)c(C)c1,·,-4%,3%,-4%
C[C@@H]1CN([C@H](C)CO)C(=O)CCCn2nncc2CO[C@H]1CN(C)Cc1ccc2c(c1)OCO2,·,·,·,-29%
CN1c2ccc([N+](=O)[O-])cc2CC2(C(=O)NC(=O)NC2=O)C1c1ccccc1 (centres undefined),-2%,4µM*,-11%,-22%
COc1ccc(S(=O)(=O)NC(CC(=O)NC2CCCC2)c2ccco2)cc1 (centres undefined),2%,65%,1%,7%
O=C1CC[C@@H](C(=O)N[C@@H](Cc2cnc[nH]2)C(=O)N[C@@H](Cc2c[nH]c3ccccc23)C(=O)N[C@@H](CO)C(=O)N[C@@H](Cc2ccc(O)cc2)C(=O)O)N1,0%,·,·,·
CN1CCc2cc(O)cc3c2[C@H]1Cc1ccc(O)c(O)c1-3,·,·,·,10µM*
SMILES,Giardia FBPA inh,AmpC no deterg,AmpC detergent,AMA1 RON2 block
COc1ccccc1NC1=C(NC(C)=O)C(=O)c2ccccc2C1=O,11µM*,-9%,3%,16%
COc1cc(OC)c(N(C)S(=O)(=O)c2cccc(C(=O)OCC(=O)c3c[nH]c4ccccc34)c2)cc1Cl,-13%,4µM*,?,18%
Cc1ccccc1CS(=O)(=O)c1nnc([C@H](Cc2ccccc2)NC(=O)OC(C)(C)C)o1,-10%,13µM*,28µM*,17%
O=C1C(=O)c2ccccc2C(O)=C1CCCCl,3.5µM*,-17%,-5%,-3%
O=C(O)c1[nH]c2ccccc2c1C(c1ccccc1)c1c(C(=O)O)[nH]c2ccccc12,25%,-21%,6%,-15%
Cc1ccc(N=Nc2cc(C)ccc2N)cc1,-1%,-43%,-6%,32µM*
O=S(=O)(N/N=C/c1ccc(N2CCOCC2)cc1)c1ccc(Br)cc1,3%,11µM*,?,-1%
Cc1cc(/C=N/NC(N)=S)c(C)n1-c1ccc(Br)cc1,-12%,-53%,5%,21%
O=C(Oc1ccccc1)c1cccnc1Oc1ccccc1,2%,-40%,40µM*,16%
O=[N+]([O-])c1c(Nc2ccccn2)cc(Cl)c2nonc12,0.45µM*,-14%,-11%,-18%
OC[C@@H]1CN(Cc2ccc(F)cc2)C[C@H](n2cnc3c(N4CCOCC4)ncnc32)O1,·,·,·,54%
O=C1NC[C@H](CCCCN2CCN(CCC3CCCCC3)C(=O)C2=O)N(CCc2ccc(O)cc2)C1=O,·,·,·,-1%
CCCn1nc(C(=O)Nc2cc(S(=O)(=O)Nc3ccc(OC)cc3)ccc2O)c2ccccc2c1=O,·,1.6µM*,·,33%
Cc1cccc(N2C(=O)NC(=O)/C(=C\c3cc(C)n(-c4sc5c(c4C#N)CCCC5)c3C)C2=O)c1C,-9%,32µM*,-7%,0%
Cc1ccc(NC(=S)NC(=O)c2c(-c3ccccc3Cl)noc2C)cc1,·,-26%,1%,23%
CC(C)n1c(=O)c(C=Nc2ccc(S(N)(=O)=O)cc2)c(O)n(Cc2ccco2)c1=O,-2%,22µM*,-9%,0%
O=C1C=C(Nc2ccccc2C(=O)O)c2ccccc2C1=O,1.6µM*,-50%,1%,0%
CCOC(=O)CN=C1CC(C)(C)CC2=C1Sc1ncnc(N(C)C)c1N2,2.5µM*,-2%,-6%,50%
CCc1nc2ccc(C(=O)N(C)CCN(C)C)cn2c1N(C)Cc1cc2ccccc2s1,·,·,·,-5%
CN1CCc2cccc3c2[C@@H]1Cc1ccc(O)c(O)c1-3,?,37%,-5%,?
CCOC(=O)Cn1c(=O)oc2cc(S(=O)(=O)N3CCn4c3nc3ccccc34)ccc21,4%,22µM*,-11%,-10%
C=CCc1cc(OC)ccc1OCCN1CC(C)OC(C)C1 (centres undefined),?,21%,-10%,13µM*
Cc1ccc(S(=O)(=O)N2CC=C(c3c(C)n(C)c4ccccc34)CC2)cc1,-4%,-17%,-5%,-12%
Cc1ccc(S(=O)(=O)N2CCC(C(=O)Nc3ccccc3N3CCCCC3)CC2)cc1,3%,-19%,32µM*,-8%
Oc1c(CN2CCOCC2)cc(CN2CCOCC2)c(O)c1O,·,·,·,11µM*
SMILES,Giardia FBPA inh,AmpC no deterg,AmpC detergent,AMA1 RON2 block
O=C(CC(=O)N1CCOCC1)N1CCOCC1,·,·,·,-8%
CNCc1ccccc1Sc1cc(O)ccc1O,?,-33%,?,11µM*
CCSc1nnc([C@H](Cc2ccccc2)NC(=O)OC(C)(C)C)o1,2%,3%,1%,12%
Oc1ccc2ccccc2c1C=NCc1cn2ccsc2n1,1µM*,-17%,?,39%
COc1ccc(/C=C2\C(=O)ON=C2c2ccccc2)cc1,-8%,-27%,-17%,-18%
COC(=O)c1ccccc1OCCCCN1CC(C)OC(C)C1 (centres undefined),?,-26%,7%,-5%
COc1cc(O)c(C(=O)c2ccccc2)cc1O,3.5µM*,·,·,·

# Source: PubChem (National Center for Advancing Translational Sciences (NCATS))
